Records with an inconclusive call do not appear. Where a call stands in place of a potency, no number is given. Activity calls are given as the source filed them. Calls follow the shape of the dose curve; as a rule, active = well fitted curve in the direction sought with a large enough effect; inconclusive = small, poorly fitted or top-dose-only effect, or another doubt; inactive = no such curve, though single readings can be large; an effect the other way counts as inactive or inconclusive.

This is an account of results in PubChem BioAssay (NCATS).

Phospholipid hydroperoxide glutathione peroxidase GPX4 (Homo sapiens), sequence (P36969 whole entry, looked up): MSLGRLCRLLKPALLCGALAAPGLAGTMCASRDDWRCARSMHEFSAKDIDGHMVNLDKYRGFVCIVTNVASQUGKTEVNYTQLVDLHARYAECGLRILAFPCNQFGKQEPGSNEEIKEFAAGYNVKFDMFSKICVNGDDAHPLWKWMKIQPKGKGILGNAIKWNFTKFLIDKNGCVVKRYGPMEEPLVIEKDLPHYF
Glutathione peroxidase 1 (Homo sapiens), sequence (P07203 whole entry, looked up): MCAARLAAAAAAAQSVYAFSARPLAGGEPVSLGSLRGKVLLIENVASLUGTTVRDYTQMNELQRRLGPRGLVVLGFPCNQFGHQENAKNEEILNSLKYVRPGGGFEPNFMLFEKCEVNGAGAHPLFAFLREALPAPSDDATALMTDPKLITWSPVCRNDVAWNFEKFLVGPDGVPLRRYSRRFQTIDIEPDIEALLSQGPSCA

Tested on in one assay: not listed separately
The assay is described as follows: NCATS anti-infectives library activity on HEK293 viability as a counter-qHTS vs the C. elegans viability qHTS (AID 1745854).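 Also: HEK293 cells exposed to compounds for 24 hr before the viability read.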 The following applies: HEK293 viability counter-screen; series mostly up to 41.8 µM. The method in brief:
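HEK293 cells (1,500/well) exposed 24 hr at 37C to 1:5 titrations, up to 41.7 uM final; counter-screen to a C. elegans viability qHTS. Viability by CellTiter-Glo luminescence after 10 min at room temperature; digitonin as control.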
In the case of `O=C(Nc1ccccc1)OCC(CN1CCCCC1)OC(=O)Nc1ccccc1` (configuration not stated), the molecule was classed as inactive.
For `O=C(O)P(=O)(O)O`, the molecule was classed as inactive.
As for `CC(C)Nc1cccnc1N1CCN(C(=O)c2cc3cc(NS(C)(=O)=O)ccc3[nH]2)CC1`, the call was inactive.
Turning to `OC[C@H]1O[C@@H](Oc2ccc(O)cc2)[C@H](O)[C@@H](O)[C@@H]1O`, the result was inactive.

In the next assay the target is Glutathione peroxidase 1 (Homo sapiens) (UniProt P07203). The assay is described as follows: Primary qHTS Assay for Inhibitors of Recombinant Selenoprotein Glutathione Peroxidase 1 (GPX1) (AID 1845191). Also: nearly all actives have a fitted effect of over 65% in size. Particulars: recombinant GPX1, GR-coupled NADPH fluorescence, 15 min; series mostly up to 48.8 µM. The procedure, abridged:
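Recombinant GPX1 (10 nM final) was preincubated with compound for 30 min at room temperature, then reacted with 1 mM GSH, 0.5 mM CHP, 0.5 mM NADPH and 100 nM glutathione reductase; NADPH fluorescence (340/450 nm) was read at 0 and 15 min.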
`COc1ccc(-c2cc(C(F)F)nn2-c2ccc(S(N)(=O)=O)cc2)cc1F`: the Potency result was “inactive”.
Take `CCN1CCCC(OC(=O)C(c2ccccc2)c2ccccc2)C1` (configuration not stated): the Potency result is “inactive”.
Consider `N#C/C(=C1\SCC(c2ccccc2Cl)S1)n1ccnc1` (configuration not stated), for which the Potency result is “inactive”.
For `C#C[C@]1(OC(C)=O)CC[C@H]2[C@@H]3CCC4=C/C(=N/O)CC[C@@H]4[C@H]3CC[C@@]21CC`, the Potency result was “inactive”.
With `O=C1c2cccc3c2[C@H](CCC3)CN1[C@@H]1CN2CCC1CC2`, the Potency entry was “inactive”.
Take `O=C1C(CCS(=O)c2ccccc2)C(=O)N(c2ccccc2)N1c1ccccc1` (configuration not stated): the Potency result was “inactive”.
For `C=C[C@H]1CN2CC[C@H]1C[C@H]2[C@H](O)c1ccnc2ccc(OC)cc12`, the Potency result was “inactive”.
On the same count and under the same terms, with `CCOC(=O)Nc1ccc2c(c1)N(C(=O)CCN1CCOCC1)c1ccccc1S2` the entry was “inactive”; with `COc1cc(N)c(Cl)cc1C(=O)NC1CCN(Cc2ccccc2)CC1`, “inactive”.
On to `O=C(O)P(=O)(O)O`, for which the Potency entry is “inactive”.
As for `CCOC(=O)c1ccc(N)cc1`, the Potency entry was “inactive”.
As for `NC(=O)c1ccccc1O`, the Potency result is “inactive”.
For the molecule `CC(=O)O[C@]1(C(C)=O)CC[C@H]2[C@@H]3C=C(Cl)C4=CC(=O)CC[C@]4(C)[C@H]3CC[C@@]21C`, the Potency entry was “inactive”.
Consider `O=C(NC1CCN(CCc2c[nH]c3ccccc23)CC1)c1ccccc1`, for which the Potency result was “inactive”.
Still for that read-out and setting: with `COc1cc(NS(=O)(=O)c2ccc(N)cc2)ncn1` the entry was “inactive”; with `c1ccc(-c2nc[nH]c2-c2ccccc2)cc1`, “inactive”; with `CN(C)CCOC(c1ccc(Cl)cc1)c1ccccn1` (configuration not stated), “inactive”.
In the case of `CNCCCCOc1ccccc1Cc1ccccc1`, the Potency result is “inactive”.
With `NC1CCN(c2nc3c(cc2F)c(=O)c(C(=O)O)cn3-c2ccc(F)cc2F)C1` (configuration not stated), the Potency entry is “inactive”.
With `C#C[C@]1(O)CC[C@H]2[C@@H]3CCC4=Cc5oncc5C[C@]4(C)[C@H]3CC[C@@]21C`, the Potency entry is “inactive”.
On the same count and under the same terms, with `CCCc1ncc(C[n+]2ccccc2C)c(N)n1` the entry was “inactive”; with `CCC1NC(=O)c2cc(S(N)(=O)=O)c(Cl)cc2N1` (configuration not stated), “inactive”.
Consider `CCc1nn(CCCN2CCN(c3cccc(Cl)c3)CC2)c(=O)n1CCOc1ccccc1`, for which the Potency result was “inactive”.
On the same count and under the same terms, with `CCCN(CCc1cccs1)[C@H]1CCc2c(O)cccc2C1` the entry was “inactive”; with `OC[C@H]1O[C@@H](Oc2ccc(O)cc2)[C@H](O)[C@@H](O)[C@@H]1O`, “inactive”.

The next assay concerns the target Phospholipid hydroperoxide glutathione peroxidase GPX4 (Homo sapiens) (UniProt P36969). The assay is described as follows: Primary qHTS Assay for Inhibitors of Recombinant Selenoprotein Glutathione Peroxidase 4 (GPX4) (AID 1845192). Also: nearly all actives have a fitted effect of over 65% in size. The following applies: recombinant GPX4, GR-coupled NADPH fluorescence, 15 min; series mostly up to 50 µM. The procedure, abridged: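 GR-coupled readout: 100 nM GR, 1 mM GSH, 0.5 mM NADPH; NADPH fluorescence (ex 340/em 450 nm) read at t=0 and after 15 min RT. GPX4 200 nM, preincubated 30 min with compound; substrate 0.5 mM CHP.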
Take `C[N+]1(C)CCC(=C(c2ccccc2)c2ccccc2)CC1`: the Potency entry is “inactive”.
For the molecule `C/C=C/c1ccc(O)c(OC)c1`, the Potency result was “inactive”.
Regarding `COc1ccc(-c2cc(C(F)F)nn2-c2ccc(S(N)(=O)=O)cc2)cc1F`, the Potency entry is “inactive”.
As for `CCN1CCCC(OC(=O)C(c2ccccc2)c2ccccc2)C1` (configuration not stated), the Potency entry was “inactive”.
Turning to `CC(C)Cc1ccc(CC(=O)O)cc1`, the Potency entry is “inactive”.
Take `N#C/C(=C1\SCC(c2ccccc2Cl)S1)n1ccnc1` (configuration not stated): the Potency entry is “inactive”.
Regarding `O=C(Nc1ccccc1)OCC(CN1CCCCC1)OC(=O)Nc1ccccc1` (configuration not stated), the Potency entry is “inactive”.
`CCCCC(CC)CN1CN(CC(CC)CCCC)CC(C)(N)C1` (configuration not stated): the Potency result is “inactive”.
Still for that read-out and setting: the entry for `C#C[C@]1(OC(C)=O)CC[C@H]2[C@@H]3CCC4=C/C(=N/O)CC[C@@H]4[C@H]3CC[C@@]21CC` is “inactive”; for `O=C1c2cccc3c2[C@H](CCC3)CN1[C@@H]1CN2CCC1CC2` it is “inactive”; for `O=C1C(CCS(=O)c2ccccc2)C(=O)N(c2ccccc2)N1c1ccccc1` (configuration not stated) it is “inactive”.
Same read-out and setting: the entry for `C=C[C@H]1CN2CC[C@H]1C[C@H]2[C@H](O)c1ccnc2ccc(OC)cc12` is “inactive”.
On to `CCOC(=O)Nc1ccc2c(c1)N(C(=O)CCN1CCOCC1)c1ccccc1S2`, for which the Potency entry was “inactive”.
Regarding `COc1cc(N)c(Cl)cc1C(=O)NC1CCN(Cc2ccccc2)CC1`, the Potency entry was “inactive”.
For the molecule `CCCCNc1ccc(C(=O)OCCOCCOCCOCCOCCOCCOCCOCCOCCOC)cc1`, the Potency entry is “inactive”.
As to `O=C(O)P(=O)(O)O`, the Potency result was “inactive”.
Consider `CCOC(=O)c1ccc(N)cc1`, for which the Potency entry was “inactive”.
In the case of `NC(=O)c1ccccc1O`, the Potency result was “inactive”.
The same measure, in the same setting: with `CC(=O)O[C@]1(C(C)=O)CC[C@H]2[C@@H]3C=C(Cl)C4=CC(=O)CC[C@]4(C)[C@H]3CC[C@@]21C` the entry was “inactive”; with `CC(=O)OCC1=C(C(=O)O)N2C(=O)[C@@H](NC(=O)CSc3ccncc3)[C@H]2SC1`, “inactive”.
Consider `O=C(NC1CCN(CCc2c[nH]c3ccccc23)CC1)c1ccccc1`, for which the Potency result is “inactive”.
For the molecule `CC(C)Nc1cccnc1N1CCN(C(=O)c2cc3cc(NS(C)(=O)=O)ccc3[nH]2)CC1`, the Potency result was “inactive”.
For `COc1cc(NS(=O)(=O)c2ccc(N)cc2)ncn1`, the Potency result is “inactive”.
Same read-out and setting: with `c1ccc(-c2nc[nH]c2-c2ccccc2)cc1` the entry was “inactive”; with `CCN(CC)CCOC(=O)C(Cc1cccc2ccccc12)CC1CCCO1` (configuration not stated), “inactive”; with `CN(C)CCOC(c1ccc(Cl)cc1)c1ccccn1` (configuration not stated), “inactive”.
As to `CC(=C(CCOC(=O)C(C)C)SSC(CCOC(=O)C(C)C)=C(C)N(C=O)Cc1cnc(C)nc1N)N(C=O)Cc1cnc(C)nc1N`, the Potency entry was “inactive”.
`CNCCCCOc1ccccc1Cc1ccccc1`: the Potency result was “inactive”.
`NC1CCN(c2nc3c(cc2F)c(=O)c(C(=O)O)cn3-c2ccc(F)cc2F)C1` (configuration not stated): the Potency entry is “inactive”.
`COc1cc(O)c(C(=O)c2ccccc2)cc1S(=O)(=O)O`: the Potency entry was “inactive”.
As to `CN(CCCN1c2ccccc2CCc2ccccc21)CC(=O)c1ccc(Cl)cc1`, the Potency result is “inactive”.
As to `C#C[C@]1(O)CC[C@H]2[C@@H]3CCC4=Cc5oncc5C[C@]4(C)[C@H]3CC[C@@]21C`, the Potency result was “inactive”.
In the case of `CCCc1ncc(C[n+]2ccccc2C)c(N)n1`, the Potency entry was “inactive”.
`CCC1NC(=O)c2cc(S(N)(=O)=O)c(Cl)cc2N1` (configuration not stated): the Potency result is “inactive”.
On the same count and under the same terms, with `CN1CCN(C2=Nc3ccccc3Sc3ccc(Cl)cc32)CC1` the entry was “inactive”; with `CCc1nn(CCCN2CCN(c3cccc(Cl)c3)CC2)c(=O)n1CCOc1ccccc1`, “inactive”.
Take `CCCN(CCc1cccs1)[C@H]1CCc2c(O)cccc2C1`: the Potency entry is “inactive”.
Turning to `OC[C@H]1O[C@@H](Oc2ccc(O)cc2)[C@H](O)[C@@H](O)[C@@H]1O`, the Potency entry is “inactive”.
